# PMC7862700, “An all-to-all approach to the identification of sequence-specific readers for epigenetic DNA modifications on cytosine”
# Experiments:
# Test in all cases: DAPPL (digital affinity profiling via proximity ligation, sequencing); 10 mM Tris-HCl pH 7.5, 50 mM NaCl, 1 mM DTT, 4% glycerol, room temperature, 30 min; GST-TFs on glutathione beads, 16-mer random dsDNA library, 0.1% formaldehyde crosslink after washing; high values mean tight binding
# FLI1 = target: T1, FLI1 (Homo sapiens, UniProt Q01543 1-452); settings: protein: recombinant; tags: N-terminal GST; dsDNA, one strand shown
# T1 sequence: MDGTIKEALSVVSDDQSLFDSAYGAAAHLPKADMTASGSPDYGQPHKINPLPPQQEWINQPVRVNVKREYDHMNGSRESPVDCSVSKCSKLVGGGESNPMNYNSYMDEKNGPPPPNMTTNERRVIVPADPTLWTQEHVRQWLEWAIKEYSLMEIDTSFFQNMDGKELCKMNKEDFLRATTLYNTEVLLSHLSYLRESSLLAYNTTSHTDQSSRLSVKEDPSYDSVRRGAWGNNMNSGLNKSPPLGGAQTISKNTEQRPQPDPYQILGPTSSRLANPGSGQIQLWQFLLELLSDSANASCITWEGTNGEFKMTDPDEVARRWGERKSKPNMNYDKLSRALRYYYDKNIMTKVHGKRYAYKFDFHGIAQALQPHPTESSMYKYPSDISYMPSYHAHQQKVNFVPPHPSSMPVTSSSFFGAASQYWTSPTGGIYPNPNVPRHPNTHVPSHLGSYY
# Method in brief: (§1)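 The binding signal reported is, for every hexamer, its read frequency for a factor over its read frequency for the tag-only sample. Reads came from pools of yeast-expressed, GST-fused human transcription factors on glutathione beads, barcoded with DNA and mixed with that sample, which were incubated with 200 nmole of a random double-stranded 16-mer DNA library in Tris/NaCl/DTT/glycerol buffer at room temperature for 30 min. After washing, the pools were crosslinked with 0.1% formaldehyde, proximity-ligated with BsaI/T4 ligase for 1 h at 37 °C, PCR-amplified and sequenced on an Illumina NextSeq500.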
# GABPA = target: T2, GABPA (Homo sapiens, UniProt Q06546 1-454); settings: protein: recombinant; tags: N-terminal GST; dsDNA, one strand shown
# T2 sequence: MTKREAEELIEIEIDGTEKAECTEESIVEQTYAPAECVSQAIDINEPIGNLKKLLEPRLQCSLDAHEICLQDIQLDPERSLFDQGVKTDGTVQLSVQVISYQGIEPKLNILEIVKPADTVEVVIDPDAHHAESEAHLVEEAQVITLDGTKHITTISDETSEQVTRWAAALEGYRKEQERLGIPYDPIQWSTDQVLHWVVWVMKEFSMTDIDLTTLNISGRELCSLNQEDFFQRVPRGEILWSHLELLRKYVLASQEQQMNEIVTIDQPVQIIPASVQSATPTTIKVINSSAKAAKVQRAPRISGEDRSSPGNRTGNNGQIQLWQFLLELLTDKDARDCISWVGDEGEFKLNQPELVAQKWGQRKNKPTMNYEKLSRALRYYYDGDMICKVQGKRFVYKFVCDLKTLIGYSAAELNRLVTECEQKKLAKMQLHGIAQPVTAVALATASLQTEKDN
# Method in brief: as §1
# ERG = target: T3, ERG (Homo sapiens, UniProt P11308 1-479); settings: protein: recombinant; tags: N-terminal GST; dsDNA, one strand shown
# T3 sequence: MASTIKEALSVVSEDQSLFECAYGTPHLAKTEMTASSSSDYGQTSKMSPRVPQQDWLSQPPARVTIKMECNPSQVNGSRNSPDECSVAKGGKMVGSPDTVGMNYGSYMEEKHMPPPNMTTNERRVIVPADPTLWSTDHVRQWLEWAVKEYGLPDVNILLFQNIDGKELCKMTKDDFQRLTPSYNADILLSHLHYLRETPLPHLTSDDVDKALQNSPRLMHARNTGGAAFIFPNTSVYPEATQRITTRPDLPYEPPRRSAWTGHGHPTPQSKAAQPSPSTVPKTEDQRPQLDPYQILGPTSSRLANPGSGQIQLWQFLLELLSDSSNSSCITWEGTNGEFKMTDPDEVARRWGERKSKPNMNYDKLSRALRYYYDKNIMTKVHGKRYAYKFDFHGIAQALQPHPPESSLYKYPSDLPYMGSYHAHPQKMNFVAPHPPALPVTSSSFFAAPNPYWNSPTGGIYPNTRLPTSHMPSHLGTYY
# Method in brief: as §1
# ELF1 = ELF1 (Homo sapiens, UniProt P32519 1-619); settings: protein: recombinant; tags: N-terminal GST; dsDNA, one strand shown
# Chain of ELF1 (P32519 whole entry): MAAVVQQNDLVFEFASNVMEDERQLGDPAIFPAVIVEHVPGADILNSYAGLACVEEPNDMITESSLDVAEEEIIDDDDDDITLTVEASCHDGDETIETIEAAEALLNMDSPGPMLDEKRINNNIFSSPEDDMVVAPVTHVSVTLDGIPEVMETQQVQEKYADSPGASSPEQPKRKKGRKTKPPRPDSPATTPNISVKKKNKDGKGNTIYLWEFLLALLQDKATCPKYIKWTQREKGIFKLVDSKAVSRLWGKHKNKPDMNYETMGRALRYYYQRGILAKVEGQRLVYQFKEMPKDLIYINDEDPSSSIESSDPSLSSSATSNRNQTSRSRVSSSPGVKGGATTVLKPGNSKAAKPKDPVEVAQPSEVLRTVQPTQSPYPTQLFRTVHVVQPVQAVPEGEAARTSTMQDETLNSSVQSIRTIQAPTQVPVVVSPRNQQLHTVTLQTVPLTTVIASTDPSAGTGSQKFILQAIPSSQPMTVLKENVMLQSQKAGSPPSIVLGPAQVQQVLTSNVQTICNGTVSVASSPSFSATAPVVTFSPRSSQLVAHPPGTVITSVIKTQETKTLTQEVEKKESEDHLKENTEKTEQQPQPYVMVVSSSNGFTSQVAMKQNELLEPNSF
# Method in brief: as §1
# EHF = target: T4, EHF (Homo sapiens, UniProt Q9NZC4 1-300); settings: protein: recombinant; tags: N-terminal GST; dsDNA, one strand shown
# T4 sequence: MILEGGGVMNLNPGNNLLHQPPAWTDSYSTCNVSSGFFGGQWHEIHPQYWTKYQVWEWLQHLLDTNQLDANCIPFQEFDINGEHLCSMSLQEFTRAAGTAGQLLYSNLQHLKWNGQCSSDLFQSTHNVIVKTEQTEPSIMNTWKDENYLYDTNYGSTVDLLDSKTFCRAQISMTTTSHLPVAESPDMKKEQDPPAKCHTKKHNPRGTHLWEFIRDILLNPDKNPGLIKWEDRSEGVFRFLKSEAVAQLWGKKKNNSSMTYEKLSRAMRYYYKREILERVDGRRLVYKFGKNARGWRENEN
# Method in brief: as §1
# SPI1 = SPI1 (Homo sapiens, UniProt P17947 1-270); settings: protein: recombinant; tags: N-terminal GST; dsDNA, one strand shown
# Method in brief: as §1
# ELK3 = target: T5, ELK3 (Homo sapiens, UniProt P41970 1-407); settings: protein: recombinant; tags: N-terminal GST; dsDNA, one strand shown
# T5 sequence: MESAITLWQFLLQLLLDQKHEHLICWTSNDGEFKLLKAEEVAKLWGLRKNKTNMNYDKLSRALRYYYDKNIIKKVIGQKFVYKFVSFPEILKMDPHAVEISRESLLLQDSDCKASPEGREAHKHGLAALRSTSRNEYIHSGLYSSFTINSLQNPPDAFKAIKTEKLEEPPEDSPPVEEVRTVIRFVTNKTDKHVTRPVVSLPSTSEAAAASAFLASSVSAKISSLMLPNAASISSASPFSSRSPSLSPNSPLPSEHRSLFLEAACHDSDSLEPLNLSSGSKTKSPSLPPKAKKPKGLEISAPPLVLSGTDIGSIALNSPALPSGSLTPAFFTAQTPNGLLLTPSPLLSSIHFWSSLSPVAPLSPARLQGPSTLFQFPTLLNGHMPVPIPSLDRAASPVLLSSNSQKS
# Method in brief: as §1
# ETV5 = ETV5 (Homo sapiens, UniProt P41161 1-510); settings: protein: recombinant; tags: N-terminal GST; dsDNA, one strand shown
# Chain of ETV5 (P41161 whole entry): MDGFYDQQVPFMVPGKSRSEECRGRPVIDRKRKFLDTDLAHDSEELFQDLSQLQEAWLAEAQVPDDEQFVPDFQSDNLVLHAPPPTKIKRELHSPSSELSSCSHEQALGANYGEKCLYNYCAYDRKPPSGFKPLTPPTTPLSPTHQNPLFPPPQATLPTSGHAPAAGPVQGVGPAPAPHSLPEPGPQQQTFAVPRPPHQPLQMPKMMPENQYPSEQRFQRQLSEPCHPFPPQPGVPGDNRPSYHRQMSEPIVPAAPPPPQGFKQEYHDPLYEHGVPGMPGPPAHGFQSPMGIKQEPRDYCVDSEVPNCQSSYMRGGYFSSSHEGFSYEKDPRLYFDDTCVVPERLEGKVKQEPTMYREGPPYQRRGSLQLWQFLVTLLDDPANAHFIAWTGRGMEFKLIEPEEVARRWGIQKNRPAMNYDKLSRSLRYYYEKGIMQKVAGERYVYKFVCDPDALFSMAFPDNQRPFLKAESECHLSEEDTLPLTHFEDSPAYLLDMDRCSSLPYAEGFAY
# Method in brief: as §1
# HSF1 = HSF1 (Homo sapiens, UniProt Q00613 1-529); settings: protein: recombinant; tags: N-terminal GST; chain copies: 3; dsDNA, one strand shown
# Chain of HSF1 (Q00613 whole entry): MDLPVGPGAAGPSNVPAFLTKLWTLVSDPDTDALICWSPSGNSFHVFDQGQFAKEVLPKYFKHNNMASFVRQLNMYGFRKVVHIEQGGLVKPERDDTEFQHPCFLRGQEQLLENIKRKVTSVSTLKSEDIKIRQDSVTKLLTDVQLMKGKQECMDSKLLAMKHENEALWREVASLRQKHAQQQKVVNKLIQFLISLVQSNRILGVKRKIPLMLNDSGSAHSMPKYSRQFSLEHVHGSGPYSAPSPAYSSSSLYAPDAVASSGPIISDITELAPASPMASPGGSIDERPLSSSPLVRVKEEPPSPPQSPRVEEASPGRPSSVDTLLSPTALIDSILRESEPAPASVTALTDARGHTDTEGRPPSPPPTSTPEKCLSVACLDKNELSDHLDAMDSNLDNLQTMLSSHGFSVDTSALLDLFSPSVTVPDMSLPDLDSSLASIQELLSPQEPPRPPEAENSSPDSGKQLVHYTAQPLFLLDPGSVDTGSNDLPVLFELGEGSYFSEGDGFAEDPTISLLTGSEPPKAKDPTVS
# Method in brief: as §1
# SPIC = target: T6, SPIC (Homo sapiens, UniProt Q8N5J4 1-248); settings: protein: recombinant; tags: N-terminal GST; dsDNA, one strand shown
# T6 sequence: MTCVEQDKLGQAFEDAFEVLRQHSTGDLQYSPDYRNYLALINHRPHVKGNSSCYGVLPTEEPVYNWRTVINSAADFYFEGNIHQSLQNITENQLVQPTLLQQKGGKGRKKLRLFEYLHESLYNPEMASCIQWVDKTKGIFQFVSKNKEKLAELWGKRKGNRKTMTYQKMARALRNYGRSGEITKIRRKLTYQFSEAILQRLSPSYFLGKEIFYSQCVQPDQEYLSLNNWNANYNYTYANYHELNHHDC
# Method in brief: as §1
# ETV2 = target: T7, ETV2 (Homo sapiens, UniProt O00321 1-342); settings: protein: recombinant; tags: N-terminal GST; dsDNA, one strand shown
# T7 sequence: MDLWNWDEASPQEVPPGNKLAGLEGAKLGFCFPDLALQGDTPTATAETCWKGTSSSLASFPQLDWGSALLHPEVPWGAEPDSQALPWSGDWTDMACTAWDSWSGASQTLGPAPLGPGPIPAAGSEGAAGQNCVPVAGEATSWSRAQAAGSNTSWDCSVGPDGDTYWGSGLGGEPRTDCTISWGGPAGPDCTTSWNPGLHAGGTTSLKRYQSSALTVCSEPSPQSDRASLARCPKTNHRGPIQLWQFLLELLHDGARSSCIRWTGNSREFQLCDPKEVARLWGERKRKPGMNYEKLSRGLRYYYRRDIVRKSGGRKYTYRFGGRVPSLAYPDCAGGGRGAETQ
# Method in brief: as §1
# ELF3 = target: T8, ELF3 (Homo sapiens, UniProt P78545 1-371); settings: protein: recombinant; tags: N-terminal GST; dsDNA, one strand shown
# T8 sequence: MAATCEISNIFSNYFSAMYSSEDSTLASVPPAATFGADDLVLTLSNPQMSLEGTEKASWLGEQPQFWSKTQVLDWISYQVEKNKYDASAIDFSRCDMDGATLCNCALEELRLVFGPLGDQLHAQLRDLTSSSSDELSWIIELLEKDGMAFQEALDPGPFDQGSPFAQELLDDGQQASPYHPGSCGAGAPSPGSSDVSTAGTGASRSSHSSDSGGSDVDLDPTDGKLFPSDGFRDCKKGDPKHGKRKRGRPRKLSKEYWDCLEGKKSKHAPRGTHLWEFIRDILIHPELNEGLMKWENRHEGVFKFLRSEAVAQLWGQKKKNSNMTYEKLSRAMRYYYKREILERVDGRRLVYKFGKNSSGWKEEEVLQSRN
# Method in brief: as §1
# CRX = CRX (Homo sapiens, UniProt O43186 1-299); settings: protein: recombinant; tags: N-terminal GST; dsDNA, one strand shown
# Chain of CRX (O43186 whole entry): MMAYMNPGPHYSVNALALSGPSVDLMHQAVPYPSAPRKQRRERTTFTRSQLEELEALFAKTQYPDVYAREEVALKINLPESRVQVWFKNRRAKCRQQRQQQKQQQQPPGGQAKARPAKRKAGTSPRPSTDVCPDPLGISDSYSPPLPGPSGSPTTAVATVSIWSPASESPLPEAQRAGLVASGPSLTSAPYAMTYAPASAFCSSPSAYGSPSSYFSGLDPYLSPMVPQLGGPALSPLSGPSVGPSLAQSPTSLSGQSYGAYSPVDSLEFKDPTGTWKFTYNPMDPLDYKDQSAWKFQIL
# Method in brief: as §1
# ETV1 = ETV1 (Homo sapiens, UniProt P50549 1-477); settings: protein: recombinant; tags: N-terminal GST; dsDNA, one strand shown
# Chain of ETV1 (P50549 whole entry): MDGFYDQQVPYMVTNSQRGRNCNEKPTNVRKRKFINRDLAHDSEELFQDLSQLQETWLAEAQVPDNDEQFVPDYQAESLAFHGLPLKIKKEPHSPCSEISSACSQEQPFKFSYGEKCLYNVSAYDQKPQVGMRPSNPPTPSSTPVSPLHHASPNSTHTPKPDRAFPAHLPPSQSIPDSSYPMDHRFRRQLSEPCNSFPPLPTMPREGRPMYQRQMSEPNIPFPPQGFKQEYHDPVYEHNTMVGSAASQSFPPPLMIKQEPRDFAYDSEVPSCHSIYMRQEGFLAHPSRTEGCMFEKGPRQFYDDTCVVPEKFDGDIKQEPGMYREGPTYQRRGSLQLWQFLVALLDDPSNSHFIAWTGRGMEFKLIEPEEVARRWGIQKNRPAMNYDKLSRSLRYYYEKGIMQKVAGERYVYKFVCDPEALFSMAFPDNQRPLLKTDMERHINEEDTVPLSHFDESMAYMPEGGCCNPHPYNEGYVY
# Method in brief: as §1
sequence,measurement,setting,value
TAAGCG,binding signal,FLI1,"1.05 fold enrichment (6-mer frequency, TF over GST control)"
same,binding signal,GABPA,"1.01 fold enrichment (6-mer frequency, TF over GST control)"
same,binding signal,ERG,"1.02 fold enrichment (6-mer frequency, TF over GST control)"
same,binding signal,ELF1,"1.02 fold enrichment (6-mer frequency, TF over GST control)"
same,binding signal,EHF,"1.02 fold enrichment (6-mer frequency, TF over GST control)"
same,binding signal,SPI1,"1.03 fold enrichment (6-mer frequency, TF over GST control)"
same,binding signal,ELK3,"1.01 fold enrichment (6-mer frequency, TF over GST control)"
same,binding signal,ETV5,"1.02 fold enrichment (6-mer frequency, TF over GST control)"
same,binding signal,HSF1,"1.34 fold enrichment (6-mer frequency, TF over GST control)"
same,binding signal,SPIC,"1.04 fold enrichment (6-mer frequency, TF over GST control)"
same,binding signal,ETV2,"1.05 fold enrichment (6-mer frequency, TF over GST control)"
same,binding signal,ELF3,"1.19 fold enrichment (6-mer frequency, TF over GST control)"
same,binding signal,CRX,"1.86 fold enrichment (6-mer frequency, TF over GST control)"
same,binding signal,ETV1,"1 fold enrichment (6-mer frequency, TF over GST control)"
